From the supplement of paper PMC8975748
Counter-ions that a name gives are not always drawn. ± gives the standard deviation of the averaged measurements.

Experiments:
[1] = test system: Saccharomyces cerevisiae BY4741 SeMeCo community; assay: z-score of prototroph abundance vs DMSO median; higher = larger share of this subpopulation than in DMSO controls; settings: 10 µM; 24 h; SM minimal medium; subpopulation (auxotrophy): Prototroph
Method in brief: (§1)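 Subpopulation abundance was reported as a z-score against the median of vehicle wells. The Saccharomyces cerevisiae BY4741 community, carrying four plasmids that each restored one auxotrophy and encoded a distinct fluorescent protein, was grown 24 h in minimal SM medium in 384-well plates holding library drugs at 10 µM final. Cells were paraformaldehyde-fixed and imaged by automated confocal microscopy, with single-auxotroph fluorescent strains used for thresholds and autofluorescence correction.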

[2] = test system: Saccharomyces cerevisiae BY4741 SeMeCo community; assay: z-score of subpopulation abundance vs DMSO median, subpopulation auxotrophic for M; higher = larger share of this subpopulation than in DMSO controls; settings: 10 µM; 24 h; SM minimal medium; subpopulation (auxotrophy): M
Method in brief: as §1

[3] = test system: Saccharomyces cerevisiae BY4741 SeMeCo community; assay: z-score of subpopulation abundance vs DMSO median, subpopulation auxotrophic for L; higher = larger share of this subpopulation than in DMSO controls; settings: 10 µM; 24 h; SM minimal medium; subpopulation (auxotrophy): L
Method in brief: as §1

[4] = test system: Saccharomyces cerevisiae BY4741 SeMeCo community; assay: z-score of subpopulation abundance vs DMSO median, subpopulation auxotrophic for U; higher = larger share of this subpopulation than in DMSO controls; settings: 10 µM; 24 h; SM minimal medium; subpopulation (auxotrophy): U
Method in brief: as §1

[5] = test system: Saccharomyces cerevisiae BY4741 SeMeCo community; assay: z-score of subpopulation abundance vs DMSO median, subpopulation auxotrophic for H; higher = larger share of this subpopulation than in DMSO controls; settings: 10 µM; 24 h; SM minimal medium; subpopulation (auxotrophy): H
Method in brief: as §1

[6] = test system: Saccharomyces cerevisiae BY4741 SeMeCo community; assay: z-score of subpopulation abundance vs DMSO median, subpopulation auxotrophic for LU; higher = larger share of this subpopulation than in DMSO controls; settings: 10 µM; 24 h; SM minimal medium; subpopulation (auxotrophy): LU
Method in brief: as §1

[7] = test system: Saccharomyces cerevisiae BY4741 SeMeCo community; assay: z-score of subpopulation abundance vs DMSO median, subpopulation auxotrophic for LM; higher = larger share of this subpopulation than in DMSO controls; settings: 10 µM; 24 h; SM minimal medium; subpopulation (auxotrophy): LM
Method in brief: as §1

[8] = test system: Saccharomyces cerevisiae BY4741 SeMeCo community; assay: z-score of subpopulation abundance vs DMSO median, subpopulation auxotrophic for HM; higher = larger share of this subpopulation than in DMSO controls; settings: 10 µM; 24 h; SM minimal medium; subpopulation (auxotrophy): HM
Method in brief: as §1

[9] = test system: Saccharomyces cerevisiae BY4741 SeMeCo community; assay: z-score of subpopulation abundance vs DMSO median, subpopulation auxotrophic for HU; higher = larger share of this subpopulation than in DMSO controls; settings: 10 µM; 24 h; SM minimal medium; subpopulation (auxotrophy): HU
Method in brief: as §1

[10] = test system: Saccharomyces cerevisiae BY4741 SeMeCo community; assay: z-score of subpopulation abundance vs DMSO median, subpopulation auxotrophic for UM; higher = larger share of this subpopulation than in DMSO controls; settings: 10 µM; 24 h; SM minimal medium; subpopulation (auxotrophy): UM
Method in brief: as §1

[11] = test system: Saccharomyces cerevisiae BY4741 SeMeCo community; assay: z-score of subpopulation abundance vs DMSO median, subpopulation auxotrophic for HL; higher = larger share of this subpopulation than in DMSO controls; settings: 10 µM; 24 h; SM minimal medium; subpopulation (auxotrophy): HL
Method in brief: as §1

[12] = test system: Saccharomyces cerevisiae BY4741 SeMeCo community; assay: z-score of subpopulation abundance vs DMSO median, subpopulation auxotrophic for HLU; higher = larger share of this subpopulation than in DMSO controls; settings: 10 µM; 24 h; SM minimal medium; subpopulation (auxotrophy): HLU
Method in brief: as §1

[13] = test system: Saccharomyces cerevisiae BY4741 SeMeCo community; assay: z-score of subpopulation abundance vs DMSO median, subpopulation auxotrophic for HLM; higher = larger share of this subpopulation than in DMSO controls; settings: 10 µM; 24 h; SM minimal medium; subpopulation (auxotrophy): HLM
Method in brief: as §1

[14] = test system: Saccharomyces cerevisiae BY4741 SeMeCo community; assay: z-score of subpopulation abundance vs DMSO median, subpopulation auxotrophic for HUM; higher = larger share of this subpopulation than in DMSO controls; settings: 10 µM; 24 h; SM minimal medium; subpopulation (auxotrophy): HUM
Method in brief: as §1

[15] = test system: Saccharomyces cerevisiae BY4741 SeMeCo community; assay: z-score of subpopulation abundance vs DMSO median, subpopulation auxotrophic for LUM; higher = larger share of this subpopulation than in DMSO controls; settings: 10 µM; 24 h; SM minimal medium; subpopulation (auxotrophy): LUM
Method in brief: as §1

[16] = test system: Saccharomyces cerevisiae BY4741 SeMeCo community; assay: z-score of subpopulation abundance vs DMSO median, subpopulation auxotrophic for HLUM; higher = larger share of this subpopulation than in DMSO controls; settings: 10 µM; 24 h; SM minimal medium; subpopulation (auxotrophy): HLUM
Method in brief: as §1

[17] = test system: Saccharomyces cerevisiae BY4741 SeMeCo community; assay: mean cell size (pixel area) (pixels); higher = larger cells; settings: 10 µM; 24 h; SM minimal medium
Method in brief: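 Yeast cells were fixed with paraformaldehyde, imaged by automated confocal microscopy and analysed in Harmony to obtain mean cell pixel area per well. They came from a four-plasmid fluorescent Saccharomyces cerevisiae BY4741 community, each plasmid complementing one auxotrophy and carrying a fluorescent marker. Before imaging, 70 µl of culture at OD600 = 0.3 was incubated for 24 h in SM medium in 384-well plates predosed acoustically with drug (final 10 µM). Values are means of 3 replicates. Same SeMeCo high-content imaging drug screen: Selleck FDA-approved drugs at 10 µM, 24 h in SM medium, 384-well plates, 3 replicates.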

SMILES	z-score of prototroph abundance [1]	z-score of subpopulation abundance [2]	z-score of subpopulation abundance [3]	z-score of subpopulation abundance [4]	z-score of subpopulation abundance [5]	z-score of subpopulation abundance [6]	z-score of subpopulation abundance [7]	z-score of subpopulation abundance [8]	z-score of subpopulation abundance [9]	z-score of subpopulation abundance [10]	z-score of subpopulation abundance [11]	z-score of subpopulation abundance [12]	z-score of subpopulation abundance [13]	z-score of subpopulation abundance [14]	z-score of subpopulation abundance [15]	z-score of subpopulation abundance [16]	mean cell size [17]
CCN(CC)CCNC(=O)c1cc(S(C)(=O)=O)ccc1OC [Tiapride Hydrochloride]	-1.37	0.16	0.96	0.29	0.23	1.17	0.55	0.84	0.47	0.43	0.93	0.72	3.15	0.14	0.9	2.52	
CCCCOC(=O)c1ccc(O)cc1 [Butylparaben]	1.77	-0.57	-0.62		-1.64	-1.79			-1.93	-1.24	-0.99	-1.3	-0.41	-1.38	-0.62	0.07	12.3 ± 0.29
O=C(Nc1cccc(C2=NCCN2)c1)Nc1cccc(C2=NCCN2)c1 [Imidocarb dipropionate]	0.72	-1.19	-0.04	0.07	-0.78	0.44		-0.79		-0.26	-0.57	0.17	-0.49	-0.49	-0.67	0.13	12.1 ± 0.27
COCCCC/C(=N\OCCN)c1ccc(C(F)(F)F)cc1 [Fluvoxamine maleate]	0.26	0.23	0.54	-0.51		-0.03	0.51	-0.09	-0.5	-0.21	-0.26	-0.3	-0.76	0.06	0.15	-0.43	
Cc1c(Nc2ncccc2C(=O)O)cccc1C(F)(F)F [Flunixin Meglumin]	0.11	-0.95	-1.33	0.63		-0.33		-0.07	-0.19		-0.74	-1	-0.58	0.12		0	12.6 ± 0.17
CC1=CC[C@@](O)(C(C)C)CC1 [Terpinen-4-ol]	-0.41	-1.02	0.37	0.8	-0.04	0.74	-0.03	-0.39	0.31	0.26	-0.57	0.05	0.54	-0.35	0.2	0.81	
Cc1cc(=O)n(-c2ccccc2)n1C [Antipyrine]	0.87	0.62	-0.59	-0.44	-1.04	-0.69		-0.59		-1.23	-0.85	-0.53	-0.18	-0.77	0.02	-0.47	12.6 ± 0.13
CCn1cc(C(=O)O)c(=O)c2cc(F)c(N3CCN(C)CC3)cc21 [Pefloxacin Mesylate Dihydrate]	-0.64	1.25	-0.36		0.39	-0.04		0.71	0.28	0.05	0.3	0.03	0.88	-0.06	-0.46	-0.42	12.7 ± 0.14
CC[C@H](Nc1ncnc2[nH]cnc12)c1nc2cccc(F)c2c(=O)n1-c1ccccc1 [Idelalisib (CAL-101, GS-1101)]	-0.14	-0.54	-0.49	1.09	0.31	0.5	-0.23	-0.64	0.68	0.34	-1.05	-0.35	0.08	-0.4	0.11	-0.62	
C[C@@H]1CN(c2c(F)c(N)c3c(=O)c(C(=O)O)cn(C4CC4)c3c2F)C[C@H](C)N1 [Sparfloxacin]		-0.53	0.07	-0.2	-0.34	-0.36		-0.01		-0.25	-0.29	-0.1	-0.79	-0.04	-0.41	-0.92	12.38 ± 0.094
CN[C@@H]1[C@H](O[C@H]2[C@H](O[C@H]3[C@H](O)[C@@H](O)[C@H](N=C(N)N)[C@@H](O)[C@@H]3N=C(N)N)O[C@@H](C)[C@]2(O)C=O)O[C@@H](CO)[C@H](O)[C@H]1O [Streptomycin sulfate]	0.05	-0.43	-1.14	1.16	0.36	-0.25		0.19	0.65		-0.36	-0.4	-0.57	0.39		-0.41	11.99 ± 0.031
C[C@@H](c1ncncc1F)[C@](O)(Cn1cncn1)c1ccc(F)cc1F [Voriconazole]	-11.6	0.27	-2.55	-0.12	12.8	1.96			9.96	16.4	6.37	16.6	41.5	14.4	5.58	16.5	11.9 ± 0.18
O=C([O-])CC(O)(CC(=O)[O-])C(=O)[O-].O=C([O-])CC(O)(CC(=O)[O-])C(=O)[O-].[Bi+3].[K+].[K+].[K+].[K+].[K+] [Bismuth Subcitrate Potassium]	0.38	-3.84	2.37	-0.49	3.24	1.34	-1.07	-1.66	2.94	-2.69	4.34	3	1.76	-1.79	0.14	0.65	
